# Bead autofluor – counter-screen for toxin protease inhibitors: compound fluorescence; 360,000 tested, 3.1% active; compound autofluorescence counterscreen, microsphere flow cytometry; active compounds read high; fluorescence intensity (no concentration beside the values); AID 624483; in the data active = fluorescence intensity above about 16000; inconclusive = no clear call, values can overlap the other calls
# Anthrax LF inh2 – blocks Bacillus anthracis lethal factor protease | P15917 | multiplex microsphere protease cleavage assay, LF | inhibition, % at 10 µM | 360,000 tested, 0.12% active | AID 588501; also: plate controls were buffer without enzyme for full effect and enzyme alone for no effect
# FBA Mtb inh – inhibits M. tuberculosis FBA enzyme | P9WQA3 | purified M. tuberculosis FBA, fluorescence read-out | inhibition, % at 1 µM | 360,000 tested, 2.3% active; in the data active = inhibition above about 27%;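 also: 0% = vehicle and 100% = reference inhibitor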
# BoNT A protease – blocks Botulinum neurotoxin A light chain protease. multiplex microsphere protease substrate cleavage, flow cytometry. 360,000 tested, 0.17% active. inhibition, % at 10 µM; also: plate controls were buffer without enzyme for full effect and enzyme alone for no effect
# BoNT-F LC inh – BoNT F light chain protease inhibition; Multiplex microsphere protease cleavage assay, flow cytometry; 360,000 tested, 0.22% active; AID 588497; inhibition, % at 10 µM; in the data active = inhibition above about 35%, passing the limit was not always enough; inconclusive = no clear call, values can overlap the other calls; also: plate controls were buffer without enzyme for full effect and enzyme alone for no effect
# GDH-TPI counter – inhibits GDH-TPI coupling enzymes, artifact for Mtb FBA screen | 360,000 tested, 1.2% active | AID 588335 | inhibition, % at 4.8 µM | GDH-TPI coupled enzyme counterscreen, NADH absorbance; in the data active = inhibition above about 30%;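 also: 0% = DMSO wells and 100% = wells lacking the enzyme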
# Numbers without * were called inactive; ? = inconclusive; / = not tested or not shown; + = active, no number. An excerpt weighted towards active compounds, which were near 6.7% of everything screened. Rule as the data show it, unless noted: active = inhibition above about 30%; inconclusive = no clear call, values can overlap the other calls; inactive = below that.
SMILES,Bead autofluor,Anthrax LF inh2,FBA Mtb inh,BoNT A protease,BoNT-F LC inh,GDH-TPI counter
CCOC(=O)C1CCCN(S(=O)(=O)c2ccccc2)C1 (stereo not drawn),22239*,-1,-8,2,6,-7
CC(C)(C)NC(=O)C(=O)NNC(=O)C12CC3CC(CC(C3)C1)C2,9950,-5,2,-1,4,6
COc1ccc(-c2nn(CCC#N)cc2C=C(C#N)C#N)cc1,4083,0,-1,0,-1,21
CC1(C)CC(=O)CC(C2(O)C(=O)N(Cc3ccccc3)c3ccccc32)O1 (stereo not drawn),5390,-3,2,0,-4,-9
CC(C)[C@H]1C(=O)N2CCC[C@H]2[C@]2(O)O[C@](NC(=O)[C@@H]3C=C4c5cccc6[nH]cc(c56)C[C@H]4N(C)C3)(C(C)C)C(=O)N12,4325,-33,5,2,-73,4
O=C(O)CN1C(=O)S/C(=C\c2cccnc2)C1=O,4571,-3,2,0,-1,13
Cc1ccc(C(=O)Cn2cncn2)cc1,3739,-26,0,-9,?,-2
Nn1c(SCC(=O)Nc2ccc(F)cc2)nnc1-c1cccnc1,19014*,2,1,?,14,11
O=C(Nn1c(O)c(C=C2N=c3ccccc3=N2)sc1=S)c1cccc(Cl)c1,5573,56*,-8,55*,55*,19
CC1CCN(C(=S)c2ccc(O)cc2)CC1,22756*,-2,0,1,0,8
CCn1c(O)c(N=Nc2ccc(Cl)c(C(=O)O)c2)c2ccccc21,3628,0,-19,1,3,35*
CC(=O)Nc1ccc(/C(C)=N/NC(=O)c2ccc(COc3ccccc3Cl)o2)cc1,/,/,3,/,/,31*
COc1cc(NC(=O)c2ccc3c(c2)OCO3)ccc1NC(=O)c1ccco1,4735,-8,0,0,-16,42*
C=CCOc1c(OC)cc(Cl)cc1C1NC(=O)NC(C)=C1C(C)=O (stereo not drawn),4439,1,-3,0,-29,-6
CC(C)(C)n1nnnc1C(c1ccccc1)N1CCN(c2ncc(C(F)(F)F)cc2Cl)CC1 (stereo not drawn),4229,-8,/,-1,-4,/
Cn1c(O)c(/C=N/c2ncccn2)c(=O)n(C)c1=O,21865*,4,4,2,4,32*
Cc1cc(C)n(-c2nc(NCCC(C)C)c3c4c(sc3n2)COC(C)(C)C4)n1,19196*,-11,6,13,13,1
CCn1c(CNC(=O)c2ccco2)nnc1SCC(=O)Nc1cc(C)c(C)cc1Br,22252*,1,0,?,0,5
Cc1cc(NC(=O)CSc2nnc3ccc(-c4ccc(F)cc4)nn23)no1,?,?,2,?,?,-7
Cc1cc(C)cc(N(CC(=O)NCc2ccc(F)cc2)C(=O)CCC(=O)Nc2ccccn2)c1,3922,12,1,2,4,-5
CCOC(=O)c1sc(NC(=O)CSc2nc3c(cc2C#N)CCCCCC3)c(C#N)c1C,17520*,-1,-1,?,-9,18
CCOC(=O)N1CCN(C(=O)CN(c2cccc(C)c2)S(=O)(=O)c2ccc(C)cc2)CC1,5574,-6,0,0,-2,0
COc1cc2c(C(=O)N3CCN(C)CC3)c(C)n(-c3ccccc3)c2cc1Br,25113*,1,2,-2,-3,3
Cc1nc2ccccc2c2oc(C(=O)NCCN3CCCCC3C)cc12 (stereo not drawn),13061,-5,5,-2,-14,-1
NC(=O)C1CCN(CCC(=O)Nc2ccc(Br)cc2)CC1,23853*,-3,-1,0,-1,-2
SMILES,Bead autofluor,Anthrax LF inh2,FBA Mtb inh,BoNT A protease,BoNT-F LC inh,GDH-TPI counter
Clc1nc(N2CCOCC2)ncc1Br,5842,-3,1,0,-2,0
Cc1ccccc1OC(C)C(=O)NCc1cccnc1 (stereo not drawn),4528,-7,0,0,-1,-3
CC(=O)Oc1ccc2c3c(c(=O)oc2c1C)CCCC3,3578,-14,+,-1,-13,2
NC(=S)Nc1cc2ccccc2c2ccccc12,19680*,-3,3,?,-1,-14
COc1ccc(-c2nnc(Nc3nc4c(OC)cccc4s3)o2)c(OC)c1,9639,2,60*,1,7,69*
O=C1CCCc2nc(N3CCN(Cc4ccccc4)CC3)ncc21,17293*,2,-1,?,9,1
CN(C)CCCN1C(=O)c2cc3ccccc3cc2C1=O,/,/,16,/,/,0
COC(=O)c1ccc(OCCn2cnc3ccccc3c2=O)cc1,19676*,-1,-1,-1,-1,-9
CCCNC(=O)CSc1ccc(S(=O)(=O)N2CCCCC2)cn1,5601,6,-1,3,13,8
CC1(C)Cc2c(c(-c3ccccc3Cl)[nH]c(=O)c2C#N)CO1,4686,-4,9,0,-2,17
COC(=O)c1sc(NC(=S)NC(=O)c2ccccc2)nc1C,2626,0,0,0,-6,0
Cc1cccn2cc(-c3cccc(S(=O)(=O)N4CCOCC4)c3)nc12,5949,-3,-1,0,-6,2
CC(C)c1nnc(NC(=O)C2CCCN2C(=O)Nc2ccccc2F)s1 (stereo not drawn),4696,-2,0,0,-4,0
O=C(O)COc1ccc(/C=C/c2ccc3cccc([N+](=O)[O-])c3n2)cc1,8954,2,-4,0,2,26
Cc1ccc(C)n1-c1ccc(N2CCOCC2)nc1,22547*,-4,21,0,-10,21
COc1cc(/C=N/Nc2nncn2N)ccc1OCc1c(C)no[n+]1[O-],4384,-4,-5,-1,-4,12
CCOC(=O)C1(Cc2ccccc2C)CCCN(C(=O)c2ccc3nccnc3c2)C1 (stereo not drawn),?,-3,2,0,-5,7
COc1ccc2nc(N3CCOCC3)cc(C)c2c1,9770,-1,85*,2,-7,15
O=C1NC(=S)SC1=C1CCCCCC1,3317,-2,-1,0,-1,33*
Cc1cc(C)c2nc(NC(=O)c3cc(C)on3)sc2c1,2839,5,0,0,-4,29
CC(=O)Nc1ccc(N2CCCC2)cc1,2234,-32,-1,-1,-54,-4
N#Cc1c(-c2ccccc2)c(-c2ccccc2)nn(CC(=O)NNC(=O)Nc2ccccc2)c1=O,2764,0,-2,0,4,3
CN(C)c1ccc(/C=C/C(=O)c2cccc(Br)c2)cc1,33462*,35*,-8,40*,84*,7
CCOC(=O)CCCSc1nc2sc(C)c(C)c2c(=O)[nH]1,5337,-7,-2,-1,-5,0

# Source: PubChem BioAssay
